VP16 counter = counter-screen for ROR gamma inhibitors: Gal4-VP16 reporter; Drosophila S2 Gal4-VP16 UAS-luciferase, luminescence, 20 h; Potency, µM (titrated, usually from 53.6 µM), actives largely listed as inhibitors; 310,000 tested, 3.5% active;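 note: Gal4-VP16 expression switched on by copper sulfate through the metallothionein promoter; nearly all actives have a fitted effect of over 50% in size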
RORg inh = ROR gamma (mouse) transcription inhibition; P51450; Drosophila S2 Gal4-RORgamma UAS-luciferase reporter, 20 h; Potency, µM (top dose mostly 53.6 µM), usual class: inhibitors; 310,000 tested, 5.4% active; AID 2551; note: nearly all actives have a fitted effect of over 60% in size
Target sequence (P51450 whole entry, looked up, the tested form may be a part): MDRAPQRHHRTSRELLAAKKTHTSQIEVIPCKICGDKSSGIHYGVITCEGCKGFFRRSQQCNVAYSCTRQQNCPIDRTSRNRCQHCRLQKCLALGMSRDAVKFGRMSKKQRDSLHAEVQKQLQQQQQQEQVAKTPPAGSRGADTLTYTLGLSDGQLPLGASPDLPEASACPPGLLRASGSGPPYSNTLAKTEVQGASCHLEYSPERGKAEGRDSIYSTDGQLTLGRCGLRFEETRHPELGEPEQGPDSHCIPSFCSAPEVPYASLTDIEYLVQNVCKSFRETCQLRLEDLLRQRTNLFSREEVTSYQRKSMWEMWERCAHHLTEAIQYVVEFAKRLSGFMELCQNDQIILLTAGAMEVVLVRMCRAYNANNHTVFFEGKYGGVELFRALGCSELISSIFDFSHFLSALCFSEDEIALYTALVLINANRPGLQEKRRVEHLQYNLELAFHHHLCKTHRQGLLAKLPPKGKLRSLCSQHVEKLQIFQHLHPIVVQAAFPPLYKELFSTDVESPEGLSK
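Stably transfected Drosophila Schneider cells are the test system, with ROR gamma fused to Gal4 and luciferase under UAS control; luminescence is read after 20 hr of 700 uM copper sulfate induction at ambient temperature.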
TDP1 block = blocks human tyrosyl-DNA phosphodiesterase 1; Q9NUW8; recombinant TDP1, AlphaScreen DNA substrate cleavage; Potency, µM (series often up to 130 µM), hits mostly inhibitors; 350,000 tested, 0.28% active; note: nearly all actives have a fitted effect of over 40% in size
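Compounds were preincubated with Tdp1 (1 nM final) for 15 min at room temperature before substrate (15 nM final) started a 5 min reaction; beads (10 ug/ml final) were then added for 10 min before AlphaScreen detection.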
TDP1 cell CPT = growth inhibition of DT40 Tdp1-/-;hTDP1 cells with camptothecin (screen for TDP1 inhibitors); chicken DT40 Tdp1-/-;hTDP1 cells + 20 nM CPT, ATP luminescence, 48 h; Potency, µM (titrated, usually from 46.2 µM), usual class: inhibitors; 420,000 tested, 12% active; AID 686979; note: nearly all actives have a fitted effect of over 55% in size
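Chicken DT40 Tdp1-/- cells complemented with human TDP1, 400 cells/well, exposed to compounds plus 20 nM camptothecin for at least 48 h at 37 C; viability read as ATP content by CellTiter-Glo luminescence.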
TDP1 cell noCPT = qHTS for Inhibitors of human tyrosyl-DNA phosphodiesterase 1 (TDP1): qHTS in cells in absence of CPT; DT40 Tdp1-/- hTDP1 cells, no CPT, ATP luminescence, 48 h; Potency, µM (titrated, usually from 46.2 µM), actives largely listed as inhibitors; 420,000 tested, 15% active; AID 686978, 2013; note: nearly all actives have a fitted effect of over 55% in size
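A cellular qHTS used chicken DT40 cells lacking endogenous Tdp1 but carrying stably transfected human TDP1. Compounds were applied without camptothecin, and cell growth kinetics were judged by ATP-dependent luminescence after ≥48 hr.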
Of the large screens only hits and unclear results are named; the others gave an inactive call. In the library only some 19% were active in any assay of this set; here they are far more common. Calls come from the whole dose curve; as a rule, active = well fitted curve in the direction sought with a large enough effect; inconclusive = small, poorly fitted or top-dose-only effect, or another doubt; inactive = no such curve, though single readings can be large; an effect the other way counts as inactive or inconclusive.

Fc1cc(F)c2nc(Nc3nc4cc5c(cc4s3)OCO5)sc2c1	VP16 counter inconclusive, RORg inh 16µM, TDP1 block inconclusive
O=c1c(O)c(-c2ccc3c(c2)OCO3)oc2ccccc12	VP16 counter 11µM, RORg inh 6.3µM, TDP1 cell CPT 18µM, TDP1 cell noCPT inconclusive
O=C(CSc1nc2cc([N+](=O)[O-])ccc2n1-c1ccccc1)NCc1ccc2c(c1)OCO2	TDP1 cell CPT 15µM, TDP1 cell noCPT 23µM
CC[C@]12c3[nH]c4ccc(Cl)cc4c3CCN1C(=O)[C@@H](CC(=O)NCCN1CCOCC1)C[C@@H]2C(=O)N1CCN(C(=O)c2ccco2)CC1	none (no result: VP16 counter, RORg inh)
Cc1ccc(S(=O)(=O)N(c2ccc(Br)cc2)C2C=CS(=O)(=O)C2)cc1 (configuration not stated)	none
Cc1noc(C)c1CSc1nc2ccccc2[nH]1	none
COc1ccc(CNC(=O)c2[nH]c(C)c(C(C)=O)c2C)cc1	TDP1 cell CPT 9.2µM, TDP1 cell noCPT inconclusive
Cc1cccc(C)c1NC(=O)C(=O)NCCCN1CCOCC1	TDP1 cell CPT inconclusive, TDP1 cell noCPT inconclusive
CCCCCCCCCCC(C)(C)C(=O)Nc1c(OC)cc(OC)cc1OC	TDP1 cell CPT 10µM, TDP1 cell noCPT 10µM
Cc1cc(C)n2nc(C(=O)Nc3ccc(N4CCOCC4)cc3)nc2n1	none
CCOC(=O)c1sc(Nc2nc(C)cc(OC)n2)nc1C	TDP1 cell CPT inconclusive, TDP1 cell noCPT 13µM
Cc1cccc(NC(=O)C2c3ccccc3Oc3ccccc32)n1	TDP1 cell CPT 15µM, TDP1 cell noCPT inconclusive
O=C(N/N=C/c1cn(-c2ccccc2)nc1-c1cccs1)c1ccccc1F	VP16 counter 6.31µM, RORg inh 5.01µM, TDP1 cell CPT 16.4µM
O=C(NCc1ccco1)C(c1ccncc1)N(C(=O)Cc1cccs1)c1ccccc1 (configuration not stated)	none
CCNC(=S)/N=C(/Nc1ccccc1)Nc1nc(C)cc(C)n1	VP16 counter 3.2µM, RORg inh 0.79µM, TDP1 cell CPT inconclusive, TDP1 cell noCPT inconclusive (no result: TDP1 block)
CN(C)c1ccc(C#Cc2ccc3cc(CCCO)oc(=O)c3c2)cc1	TDP1 cell CPT inconclusive (no result: VP16 counter, RORg inh)
COc1cccc(NC(=O)CN(C)C(=O)COc2ccccc2Cc2ccccc2)c1	TDP1 cell CPT inconclusive, TDP1 cell noCPT 29µM (no result: VP16 counter, RORg inh)
COc1ccc(CCNC(=O)CC2SC(=NCCc3ccccc3)NC2=O)cc1 (configuration not stated)	TDP1 cell noCPT inconclusive
CCC(C(=O)NC1CCCC1)n1c(C2CC2)nc2ccccc21 (configuration not stated)	none (no result: VP16 counter, RORg inh, TDP1 block)
COc1ccc(N2CCN(C(=O)CSc3nnc(-c4cccnc4)n3-c3ccc(F)cc3)CC2)cc1	TDP1 cell CPT inconclusive, TDP1 cell noCPT 21µM
CC(C)(C)c1ccc(OCCn2nc(C(=O)O)c3ccccc3c2=O)cc1	VP16 counter inconclusive, TDP1 cell CPT 16µM, TDP1 cell noCPT 21µM (no result: TDP1 block)
COC(=O)c1ccc(C(=O)OCCCc2nc3ccc(N)cc3[nH]2)cc1	none
O=C(c1ccco1)N1CCN(c2ncccn2)CC1	none
CC(=O)N(C1=C(Cl)C(=O)c2ccccc2C1=O)C1CCCCC1	VP16 counter 11µM, RORg inh 10µM, TDP1 cell CPT 0.46µM, TDP1 cell noCPT 0.52µM (no result: TDP1 block)
CCc1ccc(OCC(=O)N/N=C/c2ccc(OS(=O)(=O)c3ccc(C)cc3)c(OC)c2)cc1	none
Cc1ccc(OCCC(=O)OCC(=O)Nc2cc(S(=O)(=O)N(C)C)ccc2C)cc1	TDP1 cell CPT inconclusive, TDP1 cell noCPT inconclusive
CCOC(=O)c1c(-c2cccs2)csc1NC(=O)c1ccco1	none
